Reference: PubChem BioAssay (EPA / NIEHS)
Records with an inconclusive call do not appear. Calls of active or inactive are those of the source. The calls were made as follows, unless noted: active = hit-call score of the fitted dose curve at least 0.9, where 1 is the maximum; inactive = score below 0.9.

How the values were obtained:
[1] = read-out: E-selectin (Homo sapiens) (UniProt P16581); assay: BSK_3C_Eselectin: BioMAP Diversity Plus: 3C Assay for Eselectin Biomarker Activity (AID 2283015); details: primary human endothelial cells (HUVEC); actives raise or lower the signal;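 also: cell surface E-selectin protein quantified by ELISA 24 h after dosing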
Summary of the method: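 Primary human umbilical vein endothelial cells (3C system), read 24 h after compound addition; E-selectin measured by ELISA. Bidirectional curve fitting against DMSO baseline; cytotoxicity by parallel SRB total-protein staining.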

[2] = read-out: Interleukin-1 alpha (IL1a), IL1A (gene 3552); assay: BSK_BE3C_IL1a: BioMAP Diversity Plus: BE3C Assay for Interleukin-1 alpha (IL1a) Biomarker Activity (AID 2283016); details: primary human bronchial epithelial cells; actives raise or lower the signal
Summary of the method: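 BE3C primary human bronchial epithelium; cpd 24 h; IL-1a by ELISA; bidirectional fit vs DMSO; parallel SRB (0.1% SRB, 10% TCA fix, 560 nm) for cytotoxicity.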

[3] = read-out: Monocyte Chemoattractant Protein-1 (MCP1), CCL2 (gene 6347); assay: BSK_3C_MCP1: BioMAP Diversity Plus: 3C Assay for Monocyte Chemoattractant Protein-1 (MCP1) Biomarker Activity (AID 2283017); details: primary human endothelial cells (HUVEC); actives raise or lower the signal
Summary of the method: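 Human umbilical vein endothelial cells (3C system) exposed to chemicals for 24 h; MCP-1 quantified by ELISA against the DMSO baseline with bidirectional fitting, and parallel SRB staining used to assess cytotoxicity.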

[4] = read-out: Monocyte Chemoattractant Protein-1 (MCP1), CCL2 (gene 6347); assay: BSK_4H_MCP1: BioMAP Diversity Plus: 4H Assay for Monocyte Chemoattractant Protein-1 (MCP1) Biomarker Activity (AID 2283018); details: primary human endothelial cells (HUVEC); actives raise or lower the signal
Summary of the method: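 ELISA read-out of MCP-1 from human vascular endothelial primary cells taken at 24 hours after compound exposure. Activity was fitted in both directions relative to DMSO, which served as negative control.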

[5] = read-out: Human Leukocyte Antigen - DR isotype (HLADR), HLA-DRA (gene 3122); assay: BSK_3C_HLADR: BioMAP Diversity Plus: 3C Assay for Human Leukocyte Antigen - DR isotype (HLADR) Biomarker Activity (AID 2283019); details: primary human endothelial cells (HUVEC); actives raise or lower the signal;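 also: ELISA of cell-surface HLA-DR on HUVEC 24 h after dosing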
Summary of the method: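 HUVEC monoculture, HLA-DR measured by ELISA 24 h after chemical dosing. Fitted bidirectionally against DMSO baseline; parallel SRB staining assessed cytotoxicity, with 3C proliferation read by SRB at 48 h.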

[6] = read-out: Interleukin-8 (IL8), CXCL8 (gene 3576); assay: BSK_3C_IL8: BioMAP Diversity Plus: 3C Assay for Interleukin-8 (IL8) Biomarker Activity (AID 2283020); details: primary human endothelial cells (HUVEC); actives raise or lower the signal
Summary of the method: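 ELISA read-out of IL-8 from human umbilical vein endothelium, measured 24 h after chemical dosing. Activity is expressed relative to DMSO negative control, with both increases and decreases fitted.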

[7] = read-out: Monokine induced gamma interferon (MIG), CXCL9 (gene 4283); assay: BSK_3C_MIG: BioMAP Diversity Plus: 3C Assay for Monokine induced gamma interferon (MIG) Biomarker Activity (AID 2283021); details: primary human endothelial cells (HUVEC); actives raise or lower the signal
Summary of the method: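 Read-out is ELISA detection of MIG on human umbilical vein endothelial cells, taken 24 h after dosing. Gain or loss of signal was scored relative to DMSO controls using bidirectional curve fitting.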

[8] = biological target: human Vitamin D Receptor (VDR), VDR (gene 7421) (UniProt P11473); assay: ATG_VDR_TRANS: Attagene TRANS-FACTORIAL HepG2 Assay for human Vitamin D Receptor (VDR) (AID 2283022; active = hit-call score of the fitted dose curve at least 0.9, where 1 is the maximum)
Chain of human Vitamin D Receptor (VDR), VDR (gene 7421) (P11473 whole entry, looked up, the tested form may be a part): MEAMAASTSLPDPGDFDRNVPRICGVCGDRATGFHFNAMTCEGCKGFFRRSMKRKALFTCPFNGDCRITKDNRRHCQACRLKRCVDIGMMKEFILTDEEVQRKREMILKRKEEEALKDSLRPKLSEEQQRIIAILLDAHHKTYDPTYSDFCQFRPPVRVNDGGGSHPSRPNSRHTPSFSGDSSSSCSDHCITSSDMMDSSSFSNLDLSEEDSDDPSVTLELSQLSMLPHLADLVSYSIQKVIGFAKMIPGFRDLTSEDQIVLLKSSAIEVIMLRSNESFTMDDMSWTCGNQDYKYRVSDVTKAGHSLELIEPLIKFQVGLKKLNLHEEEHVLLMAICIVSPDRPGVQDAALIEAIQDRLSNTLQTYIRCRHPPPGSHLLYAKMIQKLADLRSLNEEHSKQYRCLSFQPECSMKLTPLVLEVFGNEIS
Summary of the method: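 HepG2 cells were transiently transfected with GAL4-UAS reporter units and a chimeric VDR-Gal4 construct, then dosed for 24 hours. Reporter mRNA was quantified by RT-PCR, fluorescent labeling, HpaI digestion and capillary electrophoresis; gain of signal analysed vs DMSO.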

[9] = BSK_3C_SRB: Viability Assessment in the BioMAP Diversity Plus: 3C Assay (AID 2283023); details: primary human endothelial cells (HUVEC);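 also: fitted both ways against DMSO so a hit may be signal rise or drop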
Summary of the method: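 Human umbilical vein endothelial cells in the 3C system, treated 24 h. Total protein measured by 0.1% sulforhodamine B staining after 10% TCA fixation, read at 560 nm; bidirectional fit versus DMSO.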

[10] = read-out: Matrix Metallopeptidase 1 (MMP1), MMP1 (gene 4312); assay: BSK_BE3C_MMP1: BioMAP Diversity Plus: BE3C Assay for Matrix Metallopeptidase 1 (MMP1) Biomarker Activity (AID 2283024); details: primary human bronchial epithelial cells; actives raise or lower the signal
Summary of the method: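 Human bronchial epithelial cells (BE3C system) exposed to compound for 24 h; MMP1 then quantified by ELISA. Activity was fitted in both directions relative to DMSO.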

[11] = BSK_3C_Vis: BioMAP Diversity Plus: 3C Assay for Morphology Visualization (AID 2283025); details: primary human endothelial cells (HUVEC);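 also: fitted both ways so gain or loss versus DMSO counts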
Summary of the method: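 Chemicals were added to primary human umbilical vein endothelium, cells were incubated 24 h, and morphology was then visualized by light microscopy. Gain or loss of signal was fitted bidirectionally relative to DMSO.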

[12] = read-out: Pselectin, SELP (gene 6403); assay: BSK_4H_Pselectin: BioMAP Diversity Plus: 4H Assay for Pselectin Biomarker Activity (AID 2283026); details: primary human endothelial cells (HUVEC); actives raise or lower the signal
Summary of the method: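 ELISA read-out of P-selectin on human umbilical vein endothelium after 24 h of dosing. Values derive from bidirectional fitting relative to DMSO. Parallel SRB protein staining flagged overt cytotoxicity.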

[13] = BSK_BE3C_SRB: Viability Assessment in the BioMAP Diversity Plus: BE3C Assay (AID 2283028); details: primary human bronchial epithelial cells
Summary of the method: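 Human bronchial epithelial primary cells in confluent culture, 24 h after chemical dosing; total protein by 0.1% SRB staining after 10% TCA fixation, read at 560 nm. Bidirectional fitting versus DMSO baseline.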

[14] = read-out: Thrombomodulin, THBD (gene 7056); assay: BSK_3C_Thrombomodulin: BioMAP Diversity Plus: 3C Assay for Thrombomodulin Biomarker Activity (AID 2283029); details: primary human endothelial cells (HUVEC); actives raise or lower the signal
Summary of the method: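 Read-out is ELISA of thrombomodulin on human umbilical vein endothelium 24 h after chemical dosing. Gain or loss of signal is scored relative to DMSO. Overt cytotoxicity is checked in parallel cultures by sulforhodamine B staining.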

[15] = read-out: Urokinase-type plasminogen activator receptor (uPAR), PLAUR (gene 5329); assay: BSK_4H_uPAR: BioMAP Diversity Plus: 4H Assay for Urokinase-type plasminogen activator receptor (uPAR) Biomarker Activity (AID 2283030); details: primary human endothelial cells (HUVEC); actives raise or lower the signal
Summary of the method: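 Human umbilical vein endothelial cells in the 4H system, 24 h after chemical dosing. Cell-surface uPAR measured by ELISA, fitted in both directions versus DMSO; cytotoxicity checked by SRB total protein in parallel cultures.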

[16] = read-out: Vascular endothelial growth factor receptor 2 (Homo sapiens) (UniProt P35968); assay: BSK_4H_VEGFRII: BioMAP Diversity Plus: 4H Assay for Vascular endothelial growth factor receptor 2 (VEGFR2) Biomarker Activity (AID 2283031); details: primary human endothelial cells (HUVEC); actives raise or lower the signal
Summary of the method: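 Primary human umbilical vein endothelial cells (4H system), 24 h exposure; cell-surface VEGFR2 measured by ELISA. Bidirectional fitting versus DMSO; cytotoxicity checked in parallel by SRB total-protein staining.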

[17] = read-out: Vascular cell adhesion molecule 1 (VCAM1), VCAM1 (gene 7412); assay: BSK_4H_VCAM1: BioMAP Diversity Plus: 4H Assay for Vascular cell adhesion molecule 1 (VCAM1) Biomarker Activity (AID 2283033); details: primary human endothelial cells (HUVEC); actives raise or lower the signal;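 also: cell-surface VCAM-1 protein measured by ELISA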
Summary of the method: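 ELISA read-out of VCAM-1 on human umbilical vein endothelium 24 hours after chemical dosing; gain or loss of signal was fitted relative to DMSO, with sulforhodamine B staining of parallel cultures flagging overt cytotoxicity.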

[18] = read-out: Interferon-gamma inducible Protein 10 (IP10), CXCL10 (gene 3627); assay: BSK_BE3C_IP10: BioMAP Diversity Plus: BE3C Assay for Interferon-gamma inducible Protein 10 (IP10) Biomarker Activity (AID 2283034); details: primary human bronchial epithelial cells; actives raise or lower the signal
Summary of the method: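 Chemical is dosed onto human lung bronchial epithelial primary cells, cultures are incubated 24 h, and IP-10 is then quantified by ELISA. Gain or loss of signal is fitted in both directions relative to DMSO.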

[19] = BSK_4H_SRB: Viability Assessment in the BioMAP Diversity Plus: 4H Assay (AID 2283027); details: primary human endothelial cells (HUVEC);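 also: cells exposed to compound for 24 h before staining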
Summary of the method: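 Absorbance at 560 nm of SRB-stained total protein served as the viability read-out in confluent primary human umbilical vein endothelium 24 h after chemical treatment. Curves were fitted bidirectionally against DMSO as negative control.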

[20] = read-out: Human Leukocyte Antigen - DR isotype (HLADR), HLA-DRA (gene 3122); assay: BSK_BE3C_HLADR: BioMAP Diversity Plus: BE3C Assay for Human Leukocyte Antigen - DR isotype (HLADR) Biomarker Activity (AID 2283032); details: primary human bronchial epithelial cells; actives raise or lower the signal
Summary of the method: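 ELISA read-out of HLA-DR on human lung bronchial epithelial primary cells, measured 24 h post-dosing. Both increases and decreases were scored relative to DMSO vehicle.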

Measured: outcome

Chain of E-selectin (Homo sapiens) (P16581 whole entry, looked up): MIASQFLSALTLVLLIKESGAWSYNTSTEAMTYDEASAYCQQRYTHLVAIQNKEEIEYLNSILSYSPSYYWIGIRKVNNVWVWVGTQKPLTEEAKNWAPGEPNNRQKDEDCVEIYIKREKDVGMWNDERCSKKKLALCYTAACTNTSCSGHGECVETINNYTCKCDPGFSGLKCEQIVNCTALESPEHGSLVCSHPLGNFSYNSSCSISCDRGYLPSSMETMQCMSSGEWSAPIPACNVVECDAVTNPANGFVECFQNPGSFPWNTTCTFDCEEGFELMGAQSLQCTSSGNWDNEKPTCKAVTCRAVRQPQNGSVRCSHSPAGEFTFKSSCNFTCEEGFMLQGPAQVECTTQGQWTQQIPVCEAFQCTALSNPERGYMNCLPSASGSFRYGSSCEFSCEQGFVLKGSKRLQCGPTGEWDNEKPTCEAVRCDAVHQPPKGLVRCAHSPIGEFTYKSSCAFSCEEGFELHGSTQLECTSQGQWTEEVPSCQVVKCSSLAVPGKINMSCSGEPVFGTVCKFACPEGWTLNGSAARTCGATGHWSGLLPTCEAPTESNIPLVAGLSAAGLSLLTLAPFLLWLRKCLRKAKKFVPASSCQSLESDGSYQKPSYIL

CCOCCOCCOCCO
not listed: [19] | [20]
inactive: all other assays above

O=C(O)CCN(C1(C(=O)NO)CCCC1)S(=O)(=O)c1ccc(Oc2ccc(F)cc2)cc1
not listed: [11] | [20]
inactive: all other assays above

CC1=CC(=O)CC(C)(C)C1
not listed: [8] | [19]
inactive: all other assays above

C=CC(=C)CCC=C(C)C
not listed: [20]
inactive: all other assays above

CCN(C(=O)c1cc(C)cc(OC[C@H](C)Nc2ccncc2)c1)C(C)C
not listed: [8] | [20]
inactive: all other assays above

CC[C@H]1OC(=O)[C@H](C)[C@@H](O[C@H]2C[C@@](C)(OC)[C@@H](O)[C@H](C)O2)[C@H](C)[C@@H](O[C@@H]2O[C@H](C)C[C@H](N(C)C)[C@H]2O)[C@](C)(O)C[C@@H](C)C(=O)[C@H](C)[C@@H](O)[C@]1(C)O
not listed: [19] | [20]
inactive: all other assays above

Cn1c(=O)c2c(ncn2C)n(C)c1=O
not listed: [8] | [11]
inactive: all other assays above
